Source: the supplement of paper PMC10849652
Of roughly 7,900 targets only a part is listed; those with a hit were picked by preference. About 0.6% of all pairs of compound and target were hits.

Columns and labels:
Experiment in all cases: log2 fold change, soluble protein after heating vs DMSO (PISA); higher = thermal stabilisation; K562 cells, 10 uM, 30 min; active = over 0.2 and 3.5 SD of the protein, either way, in both replicates (recomputed)
erlotinib = compound: C#Cc1cccc(Nc2ncnc3cc(OCCOC)c(OCCOC)cc23)c1 [erlotinib]
Procedure, shortened: (§1)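 Soluble protein was quantified by TMTpro 16plex LC-MS/MS after channel sums were equalised. It was obtained as the supernatant after 21,000xg for 90 min from pooled aliquots of K562 cells (2×10^6 cells/mL, 10 μM compound, 30 min) heated for 3 min across 48°C-58°C and extracted in PBS with 0.5% NP-40 at 4°C. Thermal stability values are relative to control samples and come from duplicates. They are given as log2 fold changes.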

[1] = compound: C/C(=N\NC(=O)C1=CC(=CC=C1)S(=O)(=O)N2CCOCC2)/C3=C(C=CC(=C3)Cl)O
Procedure, shortened: as §1

[2] = compound: C1=CC(=C(C=C1Cl)C2=NC3=NC=CN=C3C(=N2)NC4=CC=NC=C4)F
Procedure, shortened: as §1

[3] = compound: C1=CC(=CC=C1C2=NC3=C(N2)C=C(C=C3)C(=O)N)OC4=CC=C(C=C4)Cl
Procedure, shortened: as §1

[4] = compound: C1=CC2=C(C=CC(=C2)/C=C\3/C(=O)NC(=NCC4=CC=CS4)S3)N=C1
Procedure, shortened: as §1

[5] = compound: C1=CC2=NC=CN=C2C=C1/C=C/3\C(=O)NC(=O)S3
Procedure, shortened: as §1

[6] = compound: C1=CC=C(C=C1)C2=NC(=C(N2)C3=CC=NC=C3)C4=CC(=C(C=C4)Cl)O
Procedure, shortened: as §1

[7] = compound: C1=CC=C2C(=C1)C3=NNC4=CC=CC(=C43)C2=O
Procedure, shortened: as §1

[8] = compound: C1CCN(C1)C(=O)NC2=CC=CC(=C2)NC3=NC=C(C(=N3)NCCC4=CN=CN4)Br
Procedure, shortened: as §1

[9] = compound: C1CN(CCC1(CC2=CC=C(C=C2)Cl)N)C3=NC=NC4=C3C=CN4
Procedure, shortened: as §1

Measured: log2 fold change

TMEM192 (UniProt Q8IY95)
inactive: erlotinib 0.044 | [1] -0.017 | [2] 0.011 | [3] -0.008 | [4] -0.011 | [5] 0.067 | [6] 0.011 | [7] -0.017 | [8] 0.039 | [9] 0.038

TOE1 (UniProt Q96GM8)
inactive: erlotinib -0.029 | [1] -0.151 | [2] -0.267 | [3] -0.056 | [4] 0.002 | [5] 0.005 | [6] -0.05 | [7] -0.035 | [8] -0.021 | [9] -0.107

TMEM41A (UniProt Q96HV5)
inactive: erlotinib 0.013 | [1] 0.046 | [2] -0.02 | [3] -0.014 | [4] 0.024 | [5] 0.037 | [6] -0.04 | [7] 0.013 | [8] -0.069 | [9] 0.033

TRABD (UniProt Q9H4I3)
inactive: erlotinib -0.057 | [1] -0.023 | [2] -0.029 | [3] 0.016 | [4] 0.032 | [5] -0.049 | [6] 0.121 | [7] 0.074 | [8] -0.077 | [9] 0.071

WDCP (UniProt Q9H6R7)
inactive: erlotinib 0.083 | [1] -0.003 | [2] 0.058 | [3] 0.065 | [4] -0.015 | [5] 0.134 | [6] -0.022 | [7] -0.068 | [8] -0.012 | [9] -0.011

WDR46 (UniProt O15213)
active: [2] -0.816
inactive: erlotinib -0.209 | [1] -0.231 | [3] 0.008 | [4] -0.154 | [5] 0.065 | [6] -0.055 | [7] 0.052 | [8] 0.057 | [9] -0.087

TMEM70 (UniProt Q9BUB7)
inactive: erlotinib -0.286 | [1] 0.03 | [2] 0.023 | [3] 0.257 | [4] 0.008 | [5] -0.09 | [6] -0.063 | [7] -0.039 | [8] -0.007 | [9] 0.053

TMEM120A (UniProt Q9BXJ8)
inactive: erlotinib -0.036 | [1] 0.109 | [2] 0.174 | [3] 0.053 | [4] 0 | [5] 0.236 | [6] -0.02 | [7] -0.036 | [8] -0.071 | [9] 0.1

UBE2S (UniProt Q16763)
inactive: erlotinib 0.01 | [1] 0.064 | [2] -0.025 | [3] -0.021 | [4] 0.052 | [5] 0.014 | [6] -0.008 | [7] 0.014 | [8] -0.02 | [9] 0.029

WDR7 (UniProt Q9Y4E6)
inactive: erlotinib 0.06 | [1] 0.074 | [2] 0.065 | [3] -0.049 | [4] 0.092 | [5] -0.001 | [6] 0.099 | [7] 0.028 | [8] -0.009 | [9] -0.02

UBAP2L isoform 5 (UniProt Q14157)
inactive: erlotinib 0.057 | [1] -0.005 | [2] 0.005 | [3] 0 | [4] 0.013 | [5] 0.015 | [6] -0.029 | [7] -0.03 | [8] -0.007 | [9] 0.026

TMEM9B (UniProt Q9NQ34)
inactive: erlotinib 0.062 | [1] -0.044 | [2] 0.009 | [3] -0.006 | [4] 0.055 | [5] -0.013 | [6] -0.016 | [7] -0.016 | [8] -0.006 | [9] 0.042

UBE2Q1 (UniProt Q7Z7E8)
inactive: erlotinib 0.058 | [1] 0.006 | [2] 0.059 | [3] 0.017 | [4] 0.019 | [5] 0.061 | [6] 0.014 | [7] 0.026 | [8] -0.016 | [9] -0.037

UGGT1 (UniProt Q9NYU2)
UniProt Q9NYU2, sequence (Q9NYU2 whole entry, looked up): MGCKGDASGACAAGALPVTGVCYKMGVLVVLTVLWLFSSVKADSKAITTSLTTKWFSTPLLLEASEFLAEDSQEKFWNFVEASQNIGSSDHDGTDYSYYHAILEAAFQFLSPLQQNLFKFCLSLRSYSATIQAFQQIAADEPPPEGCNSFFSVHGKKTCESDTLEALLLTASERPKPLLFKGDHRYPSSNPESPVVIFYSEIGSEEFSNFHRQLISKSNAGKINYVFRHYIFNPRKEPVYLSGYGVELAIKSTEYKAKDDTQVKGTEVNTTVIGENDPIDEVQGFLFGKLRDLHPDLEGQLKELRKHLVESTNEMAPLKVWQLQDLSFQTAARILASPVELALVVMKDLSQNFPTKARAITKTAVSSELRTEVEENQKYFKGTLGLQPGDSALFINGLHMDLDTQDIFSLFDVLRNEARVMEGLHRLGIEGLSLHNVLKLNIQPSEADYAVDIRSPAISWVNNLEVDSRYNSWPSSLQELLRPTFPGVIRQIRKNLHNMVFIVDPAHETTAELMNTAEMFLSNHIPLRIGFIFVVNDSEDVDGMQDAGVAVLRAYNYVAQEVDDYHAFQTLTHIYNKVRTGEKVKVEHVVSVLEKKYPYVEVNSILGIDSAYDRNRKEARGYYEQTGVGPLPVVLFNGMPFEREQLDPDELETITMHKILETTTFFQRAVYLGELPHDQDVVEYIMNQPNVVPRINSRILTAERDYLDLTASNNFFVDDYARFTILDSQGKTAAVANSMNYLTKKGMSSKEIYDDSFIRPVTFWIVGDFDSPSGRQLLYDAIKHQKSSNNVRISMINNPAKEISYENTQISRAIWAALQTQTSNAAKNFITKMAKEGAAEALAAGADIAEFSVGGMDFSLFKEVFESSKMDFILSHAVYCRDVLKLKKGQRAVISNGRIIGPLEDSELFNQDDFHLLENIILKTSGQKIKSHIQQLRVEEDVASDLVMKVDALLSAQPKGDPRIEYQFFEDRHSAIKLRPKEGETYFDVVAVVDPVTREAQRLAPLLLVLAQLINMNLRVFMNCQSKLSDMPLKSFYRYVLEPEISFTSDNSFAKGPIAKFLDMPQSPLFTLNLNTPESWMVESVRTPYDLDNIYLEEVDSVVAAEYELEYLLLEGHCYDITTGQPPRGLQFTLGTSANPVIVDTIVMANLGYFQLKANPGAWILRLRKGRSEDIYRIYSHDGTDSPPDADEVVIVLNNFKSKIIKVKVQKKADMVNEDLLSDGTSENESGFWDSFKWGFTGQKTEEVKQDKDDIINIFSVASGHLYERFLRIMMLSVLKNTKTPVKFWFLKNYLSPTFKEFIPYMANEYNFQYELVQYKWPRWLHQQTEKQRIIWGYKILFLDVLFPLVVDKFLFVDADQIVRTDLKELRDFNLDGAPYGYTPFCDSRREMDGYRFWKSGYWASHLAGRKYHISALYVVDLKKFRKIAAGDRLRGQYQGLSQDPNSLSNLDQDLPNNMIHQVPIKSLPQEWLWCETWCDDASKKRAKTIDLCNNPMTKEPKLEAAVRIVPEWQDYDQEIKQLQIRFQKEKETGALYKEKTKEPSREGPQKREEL
inactive: erlotinib -0.027 | [1] 0.016 | [2] 0.007 | [3] 0.007 | [4] 0.018 | [5] 0.014 | [6] -0.012 | [7] 0.019 | [8] -0.015 | [9] 0.005

UTP3 (UniProt Q9NQZ2)
inactive: erlotinib -0.098 | [1] -0.076 | [2] -0.748 | [3] 0.063 | [4] -0.068 | [5] 0 | [6] -0.255 | [7] -0.004 | [8] 0.006 | [9] -0.203

UHRF1BP1 (UniProt Q6BDS2)
inactive: erlotinib -0.018 | [1] -0.01 | [2] 0.011 | [3] 0.033 | [4] 0.001 | [5] 0.008 | [6] -0.017 | [7] -0.009 | [8] -0.013 | [9] 0.008

TMEM223 (UniProt A0PJW6)
inactive: erlotinib 0.005 | [1] 0.052 | [2] -0.018 | [3] 0.002 | [4] -0.009 | [5] 0.013 | [6] -0.007 | [7] 0.01 | [8] 0.007 | [9] -0.038

VDAC1 (UniProt P21796)
inactive: erlotinib -0.006 | [1] 0 | [2] 0.039 | [3] -0.003 | [4] -0.023 | [5] 0.006 | [6] -0.004 | [7] 0.005 | [8] 0.006 | [9] 0.067

XPO5 (UniProt Q9HAV4)
UniProt Q9HAV4, sequence (Q9HAV4 whole entry, looked up): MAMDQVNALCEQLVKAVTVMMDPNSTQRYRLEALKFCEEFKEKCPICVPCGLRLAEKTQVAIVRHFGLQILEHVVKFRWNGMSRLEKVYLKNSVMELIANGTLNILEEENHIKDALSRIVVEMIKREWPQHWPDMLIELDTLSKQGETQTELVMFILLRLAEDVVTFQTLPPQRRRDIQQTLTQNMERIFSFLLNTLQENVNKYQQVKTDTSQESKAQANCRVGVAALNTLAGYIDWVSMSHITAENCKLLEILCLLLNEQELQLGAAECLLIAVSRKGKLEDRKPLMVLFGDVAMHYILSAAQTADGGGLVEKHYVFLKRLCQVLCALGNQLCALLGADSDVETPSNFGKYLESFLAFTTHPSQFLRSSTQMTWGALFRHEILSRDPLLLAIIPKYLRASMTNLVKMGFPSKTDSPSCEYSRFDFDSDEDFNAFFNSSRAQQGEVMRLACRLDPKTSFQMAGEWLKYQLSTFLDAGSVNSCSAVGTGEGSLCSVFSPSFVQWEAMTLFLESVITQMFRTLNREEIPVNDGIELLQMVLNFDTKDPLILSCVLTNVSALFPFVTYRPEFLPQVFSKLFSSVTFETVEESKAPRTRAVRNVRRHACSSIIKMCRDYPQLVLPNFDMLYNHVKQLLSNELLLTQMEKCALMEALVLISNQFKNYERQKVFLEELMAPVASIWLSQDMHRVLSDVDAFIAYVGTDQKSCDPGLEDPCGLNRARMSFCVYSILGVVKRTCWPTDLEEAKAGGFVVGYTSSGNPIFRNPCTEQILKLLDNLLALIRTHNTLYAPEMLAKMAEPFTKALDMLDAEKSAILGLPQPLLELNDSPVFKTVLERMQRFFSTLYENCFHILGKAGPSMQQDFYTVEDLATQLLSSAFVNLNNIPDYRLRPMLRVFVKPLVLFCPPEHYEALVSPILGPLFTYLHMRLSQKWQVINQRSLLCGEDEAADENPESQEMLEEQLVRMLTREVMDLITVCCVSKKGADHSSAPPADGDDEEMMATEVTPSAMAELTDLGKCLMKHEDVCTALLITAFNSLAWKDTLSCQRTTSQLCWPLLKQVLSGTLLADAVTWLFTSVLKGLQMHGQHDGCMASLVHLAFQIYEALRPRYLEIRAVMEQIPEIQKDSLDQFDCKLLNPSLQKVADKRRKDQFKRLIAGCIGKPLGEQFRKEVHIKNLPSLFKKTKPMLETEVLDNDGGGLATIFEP
inactive: erlotinib 0.011 | [1] 0.103 | [2] 0.105 | [3] -0.005 | [4] 0.011 | [5] 0.016 | [6] 0.023 | [7] -0.019 | [8] -0.024 | [9] -0.001

UBE4B isoform 4 (UniProt O95155)
UniProt O95155, sequence (O95155 whole entry, looked up): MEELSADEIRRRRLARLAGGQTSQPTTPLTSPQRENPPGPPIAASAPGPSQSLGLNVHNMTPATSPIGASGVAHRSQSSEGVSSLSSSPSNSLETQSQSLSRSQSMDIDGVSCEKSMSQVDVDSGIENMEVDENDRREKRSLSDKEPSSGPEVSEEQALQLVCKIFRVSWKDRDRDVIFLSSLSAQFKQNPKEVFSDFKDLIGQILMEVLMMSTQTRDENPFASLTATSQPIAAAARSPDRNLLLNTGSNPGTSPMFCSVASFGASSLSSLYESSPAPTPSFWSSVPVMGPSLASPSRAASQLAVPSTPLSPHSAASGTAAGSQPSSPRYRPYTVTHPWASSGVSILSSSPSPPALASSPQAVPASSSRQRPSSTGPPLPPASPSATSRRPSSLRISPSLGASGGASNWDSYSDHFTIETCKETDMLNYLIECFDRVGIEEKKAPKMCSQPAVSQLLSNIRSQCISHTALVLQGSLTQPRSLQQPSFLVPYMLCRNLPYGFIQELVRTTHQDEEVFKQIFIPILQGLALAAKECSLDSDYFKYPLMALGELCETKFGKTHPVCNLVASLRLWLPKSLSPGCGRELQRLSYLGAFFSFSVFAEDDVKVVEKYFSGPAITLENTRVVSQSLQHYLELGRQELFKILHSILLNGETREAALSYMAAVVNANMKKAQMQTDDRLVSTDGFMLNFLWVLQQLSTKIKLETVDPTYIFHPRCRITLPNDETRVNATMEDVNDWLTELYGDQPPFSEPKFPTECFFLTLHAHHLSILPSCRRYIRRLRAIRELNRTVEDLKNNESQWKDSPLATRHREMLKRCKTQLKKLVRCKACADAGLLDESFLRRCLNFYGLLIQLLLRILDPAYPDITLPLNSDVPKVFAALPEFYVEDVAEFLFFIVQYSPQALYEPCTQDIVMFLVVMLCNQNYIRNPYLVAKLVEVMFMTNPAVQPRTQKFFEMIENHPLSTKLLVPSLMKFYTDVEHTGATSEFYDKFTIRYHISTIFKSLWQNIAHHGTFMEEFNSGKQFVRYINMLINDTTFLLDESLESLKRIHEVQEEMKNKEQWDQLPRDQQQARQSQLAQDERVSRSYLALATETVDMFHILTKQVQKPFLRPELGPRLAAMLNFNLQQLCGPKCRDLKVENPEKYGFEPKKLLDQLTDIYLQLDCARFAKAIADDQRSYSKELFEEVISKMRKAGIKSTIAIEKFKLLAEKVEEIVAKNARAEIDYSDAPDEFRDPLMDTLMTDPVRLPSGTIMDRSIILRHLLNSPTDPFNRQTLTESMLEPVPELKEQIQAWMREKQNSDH
inactive: erlotinib -0.01 | [1] 0.026 | [2] 0.041 | [3] -0.016 | [4] 0 | [5] 0.055 | [6] 0.026 | [7] -0.013 | [8] -0.008 | [9] -0.025

XPOT (UniProt O43592)
UniProt O43592, sequence (O43592 whole entry, looked up): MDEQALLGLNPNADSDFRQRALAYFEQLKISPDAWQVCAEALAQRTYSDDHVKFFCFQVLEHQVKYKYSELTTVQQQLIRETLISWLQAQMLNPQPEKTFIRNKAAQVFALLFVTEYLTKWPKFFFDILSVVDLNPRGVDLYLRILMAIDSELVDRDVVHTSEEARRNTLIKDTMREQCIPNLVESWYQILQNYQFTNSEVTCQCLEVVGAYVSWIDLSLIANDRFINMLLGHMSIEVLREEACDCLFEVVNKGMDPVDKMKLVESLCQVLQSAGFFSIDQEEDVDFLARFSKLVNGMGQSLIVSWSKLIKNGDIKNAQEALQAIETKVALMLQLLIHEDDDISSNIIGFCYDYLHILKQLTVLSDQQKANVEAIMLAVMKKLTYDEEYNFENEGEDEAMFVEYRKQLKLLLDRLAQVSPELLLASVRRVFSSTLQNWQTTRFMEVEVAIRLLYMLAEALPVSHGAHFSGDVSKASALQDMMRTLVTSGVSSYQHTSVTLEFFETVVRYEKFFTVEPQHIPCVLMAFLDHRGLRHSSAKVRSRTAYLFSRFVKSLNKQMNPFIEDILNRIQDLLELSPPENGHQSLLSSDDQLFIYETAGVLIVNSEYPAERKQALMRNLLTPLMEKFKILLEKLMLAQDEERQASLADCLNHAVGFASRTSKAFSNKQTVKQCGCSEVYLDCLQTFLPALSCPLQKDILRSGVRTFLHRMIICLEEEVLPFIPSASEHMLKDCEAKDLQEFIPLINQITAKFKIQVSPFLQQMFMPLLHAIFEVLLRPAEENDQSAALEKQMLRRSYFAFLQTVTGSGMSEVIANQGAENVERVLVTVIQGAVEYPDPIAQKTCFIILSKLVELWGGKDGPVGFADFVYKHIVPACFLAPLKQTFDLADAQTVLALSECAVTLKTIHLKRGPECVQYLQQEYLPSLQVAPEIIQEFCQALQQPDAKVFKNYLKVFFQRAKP
inactive: erlotinib -0.035 | [1] 0.069 | [2] 0.005 | [3] -0.058 | [4] 0.037 | [5] 0.065 | [6] -0.047 | [7] -0.026 | [8] -0.005 | [9] -0.088

U2AF2 (UniProt P26368)
inactive: erlotinib 0.012 | [1] 0.045 | [2] -0.013 | [3] 0.029 | [4] -0.045 | [5] -0.004 | [6] 0.012 | [7] -0.048 | [8] -0.026 | [9] -0.074

VWA8 (UniProt A3KMH1)
inactive: erlotinib 0.077 | [1] 0.037 | [2] 0.017 | [3] -0.036 | [4] 0.108 | [5] 0.008 | [6] 0.017 | [7] 0.069 | [8] -0.009 | [9] 0.042

VPS13B (UniProt Q7Z7G8)
inactive: erlotinib 0.032 | [1] 0.024 | [2] 0.028 | [3] 0.009 | [4] 0.048 | [5] -0.025 | [6] 0.032 | [7] -0.017 | [8] -0.052 | [9] 0.058

VPS72 isoform 2 (UniProt Q15906)
inactive: erlotinib -0.017 | [1] -0.062 | [2] 0.053 | [3] -0.108 | [4] 0.04 | [5] -0.094 | [6] -0.054 | [7] -0.134 | [8] 0.056 | [9] 0.028

UBR2 (UniProt Q8IWV8)
inactive: erlotinib 0.019 | [1] 0.067 | [2] -0.108 | [3] 0.051 | [4] 0.045 | [5] 0.046 | [6] -0.08 | [7] -0.189 | [8] 0.016 | [9] 0.018

TOP2A isoform 4 (UniProt P11388)
inactive: erlotinib 0.008 | [1] -0.124 | [2] -0.429 | [3] 0.094 | [4] -0.061 | [5] 0.23 | [6] 0.077 | [7] 0.053 | [8] 0.073 | [9] -0.219
